eIF4H FP inh: inhibitors of RNA binding by human eIF4H; eIF4H fluorescence polarization binding assay; inhibition, % at 35 µM; hit rate 0.94% among 290,000; AID 2012;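 further: calls also rest on retests at 20 µM and on dose response follow-up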
PABP1 MLLE inh: blocks PAM2 peptide binding to the PABP1 MLLE domain | GST-MLLE / FITC-PAM2 fluorescence polarization | inhibition, % at 20 µM | hit rate 0.36% among 360,000 | AID 588489; in the data active means inhibition above about 35%, passing the limit was not always enough
HMGR II inh: E. faecalis class II HMG-CoA reductase inhibition | purified E. faecalis HMGR, NADPH absorbance 340 nm kinetic | inhibition, % at 10 µM | hit rate 0.41% among 190,000;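 active means inhibition above a set limit, the median over all tested compounds plus 3 SD, cut at about 9.5% in these data; inconclusive means no clear call, values can overlap the other calls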;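 further: enzyme runs in reverse so mevalonate oxidation gives rising NADPH absorbance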
PABP polyA inh: PABP-poly(A) binding inhibition. calls only at 35 µM. hit rate 1% among 290,000. PABP-poly(A) RNA binding, fluorescence polarization. P11940;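 further: calls also rest on retests at 20 µM and on dose response follow-up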
PHOSPHO1 inh: PHOSPHO1 (human) inhibition. Q8TCT1. recombinant PHOSPHO1, absorbance phosphatase assay. inhibition, % at 13.3 µM. hit rate 1.1% among 290,000; in the data active means inhibition above about 60%
Target sequence (Q8TCT1 whole entry, looked up): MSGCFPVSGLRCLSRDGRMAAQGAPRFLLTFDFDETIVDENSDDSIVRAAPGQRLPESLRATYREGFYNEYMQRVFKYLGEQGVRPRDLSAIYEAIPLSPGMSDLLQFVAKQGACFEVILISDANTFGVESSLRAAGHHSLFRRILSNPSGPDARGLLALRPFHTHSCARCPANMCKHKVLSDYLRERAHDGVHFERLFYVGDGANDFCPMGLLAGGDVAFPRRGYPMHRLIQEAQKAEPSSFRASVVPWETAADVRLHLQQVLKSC
Each line names hits and unclear results; the compound was inactive in the other large screens. Shown are actives, neighbours in structure and some others; about 2.4% of the full set was active somewhere. Unless noted, how the calls were made is not given here.

CN(C(=O)c1cc2ccccc2o1)c1c(N)n(Cc2ccccc2)c(=O)[nH]c1=O	none (no result: eIF4H FP inh, HMGR II inh, PABP polyA inh, PHOSPHO1 inh)
CSc1nncc(/C(C)=N\Nc2ccccc2C)n1	PHOSPHO1 inh 95
COc1ccc(C(=O)Oc2ccc3oc(=O)sc3c2)cc1	PHOSPHO1 inh 94
Cc1ccc(S(=O)(=O)N(C)C)cc1NC(=O)CCc1ccccc1	none (no result: HMGR II inh)
Cc1cc([N+](=O)[O-])nn1CC(=O)N/N=C/c1ccccc1F	eIF4H FP inh 58, PABP polyA inh active (no result: HMGR II inh)
Cn1c(=S)[nH]c2ccccc21	PHOSPHO1 inh 74
COC(=O)c1cc(NC(=O)c2ccccc2)c(=O)oc1C/C=N\OCc1ccc(Cl)cc1Cl	eIF4H FP inh 72, PABP polyA inh active
S=C(Cc1cccnc1)N1CCOCC1	PHOSPHO1 inh 60
O=C(N/N=C/c1ccc(OC(=O)c2ccc([N+](=O)[O-])cc2)cc1)c1cccnc1	PHOSPHO1 inh 62.8 (no result: HMGR II inh)
CCOC(=O)C1CCN(C(=O)CN2C(=O)CSc3ccc(S(=O)(=O)N4CCOCC4)cc32)CC1	none (no result: eIF4H FP inh, HMGR II inh, PABP polyA inh)
CCOc1ccc(N(CC(=O)Nc2ccccc2)S(C)(=O)=O)cc1	PHOSPHO1 inh 79.6
COc1ccccc1CN1C[C@@H]2C[C@@H](c3ccc(C)c(C)c3)N3CCC[C@@]23C1=O	none
Cc1nc2c3cc(F)ccc3n(Cc3ccc(F)cc3)c2s1	none
Cn1c(-c2sc3cc(C(F)(F)F)cnc3c2-c2ccccn2)n[nH]c1=S	none
COc1cc(OC)c(NC(=O)c2ccc3c(SCC(=O)O)c4c(nc3c2)CCCC4)cc1Cl	eIF4H FP inh 80.8, PABP polyA inh active
CC1(C(=O)OCC(=O)Nc2nnc(-c3ccccc3)o2)CC1(Cl)Cl (stereo not given)	none (no result: eIF4H FP inh, HMGR II inh, PABP polyA inh, PHOSPHO1 inh)
COc1cc(C(CC(=O)N2CCCC2)c2c(OC)cc(OC)c3ccc(=O)oc23)cc(OC)c1OC (stereo not given)	eIF4H FP inh 52, PABP1 MLLE inh 43 (no result: HMGR II inh)
CC(=O)c1ccc2c(c1)C1C=CCC1C(c1ccncc1)N2 (stereo not given)	none
CCOc1ccc(S(=O)(=O)N2CCOCC2)cc1NC(=O)CN1C(=O)NC(C)(c2ccccc2)C1=O (stereo not given)	none (no result: eIF4H FP inh, HMGR II inh, PABP polyA inh, PHOSPHO1 inh)
CN(C(=O)CSc1nnc(Cc2cccc3ccccc23)n1N)C1CCS(=O)(=O)C1 (stereo not given)	PHOSPHO1 inh 88
CC1(C)CC(=O)C2=C(C1)N=C1SCCC(=O)N1C2c1cccc([N+](=O)[O-])c1 (stereo not given)	none
COc1ccccc1-n1cnnc1SCC(=O)N1CCN(S(=O)(=O)c2ccccc2)CC1	PHOSPHO1 inh 88
C=CCn1c(C)cc(-c2csc(N)n2)c1C	eIF4H FP inh inconclusive, PABP polyA inh inconclusive, PHOSPHO1 inh 98
CC1(C(=O)NCCN2CCOCC2)C=CC2(CCCCC2)N1C(=O)c1ccccc1 (stereo not given)	HMGR II inh 9.7
COC(=O)C1C=CC(OC2OC(COC(C)=O)C(OC(C)=O)C(OC(C)=O)C2OC(C)=O)n2c(=O)n(-c3ccccc3)c(=O)n21 (stereo not given)	none (no result: eIF4H FP inh, HMGR II inh, PABP polyA inh, PHOSPHO1 inh)
O=C(OCC(=O)N1CCN(C(=O)c2ccco2)CC1)c1cc(-c2ccco2)nc2ccccc12	eIF4H FP inh 85, PABP polyA inh active, PHOSPHO1 inh 69
C=CCn1c(NC(=O)c2ccc(C)cc2)c(C#N)sc1=N	PHOSPHO1 inh 96.2
COc1ccc(C2(CNC(=O)Cc3ccccc3)CCCC2)cc1OC	PHOSPHO1 inh 65.2
OCCC1CN(CC2CC2)CCN1Cc1ccc(F)c(F)c1 (stereo not given)	none (no result: HMGR II inh)
CCCCn1nc(C(=O)N2CCN(S(=O)(=O)c3ccccc3)CC2)c2ccccc2c1=O	none (no result: eIF4H FP inh, HMGR II inh, PABP polyA inh, PHOSPHO1 inh)
Cc1ccccc1NC(=S)Nc1cccc2cnccc12	none
N#CC1c2ccccc2C=CN1C(=O)N(c1ccccc1)c1ccccc1 (stereo not given)	none (no result: eIF4H FP inh, HMGR II inh, PABP polyA inh, PHOSPHO1 inh)
COc1ccc(NC(=O)c2ccc(NCCN3C(=O)CCC3=O)c([N+](=O)[O-])c2)cc1	eIF4H FP inh inconclusive, PABP polyA inh active
O=C(CN1CCOCC1)Nc1cc([N+](=O)[O-])ccc1Cl	eIF4H FP inh active
CN(Cc1ccc(Cl)cc1)C(=O)c1ccc2ccccc2n1	none (no result: HMGR II inh)
CN1CCc2cc3c(c4c2[C@H]1[C@H](O)c1ccccc1-4)OCO3	PABP1 MLLE inh 68
CCCc1cc(SCC(=O)Nc2c(C)n(C)n(-c3ccccc3)c2=O)n2c(nc3ccccc32)c1C#N	PHOSPHO1 inh 99.8 (no result: PABP1 MLLE inh)
CCOc1ccc(C(Nc2ccc(C)cc2)P2(=O)OCC(C)(C)CO2)cc1 (stereo not given)	eIF4H FP inh 98, PABP polyA inh active
COC(=O)c1nn(-c2ccc(OC)cc2)c(=O)cc1NN	eIF4H FP inh active
Cc1ccc(-n2c(N)c(C(=O)N3CCCCC3)sc2=S)cc1	PHOSPHO1 inh 76
O=[N+]([O-])C(/C=C(\Cl)[N+](=O)[O-])=C1N(Cc2ccc(Cl)nc2)CCN1Cc1ccc(Cl)nc1	eIF4H FP inh inconclusive, HMGR II inh 13.4, PABP polyA inh active
Brc1ccc(Nc2nc3ccccc3n3nnnc23)cc1	eIF4H FP inh 79, PABP polyA inh active (no result: PABP1 MLLE inh)
CC1CCN(c2ccc(NC(=O)c3ccc([N+](=O)[O-])o3)cc2)CC1	none (no result: eIF4H FP inh, HMGR II inh, PABP polyA inh, PHOSPHO1 inh)
Cc1cc(/C([O-])=C(/C(=S)Nc2ccc(F)cc2)[n+]2ccccc2)c(C)n1-c1ccc(F)cc1	eIF4H FP inh 67, PHOSPHO1 inh 96
Cn1c(SCC(=O)N2CCCC2)nc2ccccc21	eIF4H FP inh active
COc1cc(C)c(CNc2ccc(OC)c(OC)c2)cc1C	eIF4H FP inh 63.2, PABP polyA inh active (no result: PABP1 MLLE inh)
C[C@H]1CN([C@@H](C)CO)C(=O)c2cc(Br)cnc2O[C@@H]1CN(C)C(=O)C1CCC1	none (no result: eIF4H FP inh, HMGR II inh, PABP polyA inh, PHOSPHO1 inh)
C/C(Cl)=C\Cn1c(O)c(N=NC(N)=S)c2cc(Br)ccc21	PABP1 MLLE inh 44
O=Cc1coc2ccc3ccccc3c2c1=O	PABP1 MLLE inh 40.2 (no result: HMGR II inh)
O=C(O)c1ccc(NS(=O)(=O)c2ccc3c(c2)C2C=CCC2C(c2ccccc2F)N3)cc1 (stereo not given)	PABP polyA inh active
O=C(NC(=S)Nc1ccccc1[N+](=O)[O-])c1ccccc1Cl	none (no result: HMGR II inh)
C=CCn1c(C)cc(-c2csc(NC)n2)c1C	eIF4H FP inh inconclusive
CN(C)c1ccc(C2C=C(c3ccc(Cl)cc3OC(F)F)Nc3ncnn32)cc1 (stereo not given)	PHOSPHO1 inh 66.7
Cc1ccc(NC(=O)COC(=O)CCc2c[nH]c(=O)[nH]2)cc1	none
C[C@H](CO)N1C[C@H](C)[C@@H](CN(C)C(=O)c2ccc3ccn(C)c3c2)OCc2cn(nn2)CCCC1=O	none (no result: eIF4H FP inh, HMGR II inh, PABP polyA inh, PHOSPHO1 inh)
O=C(CSc1nc2ccccc2nc1SCC(=O)N1CCCCC1)N1CCCCC1	PHOSPHO1 inh 71
Cc1ccc(C2Nc3ccccc3NC3=C2C(=O)CC(C)(C)C3)c(O)c1 (stereo not given)	eIF4H FP inh inconclusive (no result: HMGR II inh)
Cc1cc(C)n(CC(O)COc2ccccc2C)n1 (stereo not given)	HMGR II inh 11.5
CCCC(=O)N(CCN1CCOCC1)c1nc2c(OC)ccc(OC)c2s1	none (no result: HMGR II inh)
S=C(NCCCN1CCOCC1)NC1CCCC1	none
O=C(C/C=N/OCc1ccc(Cl)cc1Cl)c1ccccc1	none
CC(C)CCNC(=O)Cc1csc(-c2ccccc2)n1	none
COc1cccc(C2=NOC(C(=O)NCc3ccccn3)C2)c1 (stereo not given)	PHOSPHO1 inh 60
CC(C)N(C(=O)[C@H]1CC(CC(=O)NCc2cccc(C(F)(F)F)c2)C(=O)N2CCc3c([nH]c4ccccc34)[C@]12C)C(C)C (stereo not given in full)	none (no result: eIF4H FP inh, HMGR II inh, PABP polyA inh, PHOSPHO1 inh)
CCOC(=O)CCCNC(=O)CCNC(=O)c1ccc(OCC)cc1	eIF4H FP inh active, PABP polyA inh active
COC(=O)c1ccccc1NC(=O)c1sc(N)nc1C	none
O=C(CSc1ncn(-c2ccccc2)n1)Nc1ccc2c(c1)OCCO2	PABP1 MLLE inh 37, PHOSPHO1 inh 62
C[C@H](NC(=O)C1CC(=O)N(c2ccc3c(c2)OCCO3)C1)C(=O)N1CCCCC1 (stereo not given in full)	none (no result: eIF4H FP inh, HMGR II inh, PABP polyA inh)
O=C(c1ccc(Cl)cc1)c1oc2ccccc2c1CS(=O)c1ccc(Cl)cc1 (stereo not given)	PHOSPHO1 inh 107
Cc1ccc(S(=O)(=O)NNC(=O)c2cccnc2)cc1	none
O=C(O)c1ccc(Cl)c(S(=O)(=O)N(Cc2ccccc2)c2ccccc2)c1	none (no result: HMGR II inh)
